Here are results for 13 compounds from paper PMC5540273 (PLoS ONE, 2017).
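Further: KINOMEscan kinase panel screen.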

The assay relates to CASK. The following applies: concentration: 1 μM, replicates: in singlicate; n = 1.
In the case of `Oc1ccc2ncnc(Nc3ccc(OCc4ccccc4)cc3)c2c1` [GI262866], the “%Inh” value came out at 8%.

Regarding `FC(F)(F)c1ccc(-c2cc(-c3c[nH]nc3-c3ccccn3)ccn2)cc1` [GW599550], the “%Inh” value worked out at 0%.

Regarding `CCc1nc(-c2cccc(C)c2)c(-c2ccnc(NC(=O)c3ccccc3)c2)s1`, the “%Inh” value is reported as 0%.

Take `CN1c2ccc(-c3ccc(C(=O)NCCO)cc3)cc2-c2[nH]ncc2S1(=O)=O`: the “%Inh” value was 48%.

As for `O=C(c1ccc(-c2cc(-c3c[nH]nc3-c3ccccn3)ccn2)cc1)N1CCCC1` [GW792479], the “%Inh” value is given as 21%.

`COc1ccc(-c2oc3ncnc(N)c3c2-c2ccc(OC)cc2)cc1` [SB-589132]: the “%Inh” value is 0%.

Take `CCc1nc(-c2cccc(N(C)S(=O)(=O)c3ccccc3)c2)c(-c2ccnc(Nc3ccc(N4CCN(C(C)=O)CC4)nc3)n2)s1` [GSK1645895]: the “%Inh” value is recorded as 5%.

On to `Fc1cccc(COc2ccc(Nc3ncnc4cc[nH]c34)cc2Cl)c1`, for which the “%Inh” value came out at 0%.

On to `Cl.c1ccc(Cn2ncc3cc(Nc4ncnc5ccccc45)ccc32)cc1` [GW273749], for which the “%Inh” value turned out to be 5%.

Turning to `COC(=O)c1cccc(NC(=O)NCCNc2ccnc(Nc3ccc(F)cc3)n2)c1` [GSK1379883], the “%Inh” value was 0%.

`Cl.c1ccc(Cn2ccc3cc(Nc4ncnc5ccccc45)ccc32)cc1` [GW275568]: the “%Inh” value is 17%.

Turning to `COc1ccc(Nc2nccc(N3CCC(NC(=O)c4cccc(NC(C)=O)c4)C3)n2)cc1` (stereo not shown) [GSK1379732], the “%Inh” value is listed as 13%.

As to `Nc1nccc2scc(-c3ccc4c(c3)CCN4C(=O)Cc3cc(F)ccc3F)c12` [GSK2587663], the “%Inh” value is listed as 22%.
